In PubChem BioAssay:
For part of these data: Potency and affinity values are given separately. Calls of active or inactive are those of the source.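 How the source made its calls, unless noted: active means membrane potential signal rise above negative control mean plus 3 SD in both duplicates, also active in the earlier TRPC4 screen; inactive means the rest.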

Experiments:
[1] = test system: TRPC4 beta (transient receptor potential cation channel C4), mouse; assay: activators of mouse TRPC4 channel, confirmation, cell-based, Fluo4 calcium, HEK293 TRPC4beta/mu-opioid, duplicates, 10 µM (AID 2426;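 active means fluorescence ratio normalized to control raised more than 50% in primary screen plus both repeat runs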); conditions: Fluo4 calcium fluorescence, at 10 µM; stronger effect = higher value
[2] = test system: transient receptor potential cation channel C4 beta (TRPC4), mouse; assay: activators of mouse TRPC4 channel, confirmation, cell-based, second round, Fluo4, HEK293 TRPC4beta/mu-opioid, 1 µM (AID 2461;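 active means primary screen active and over 50% activation in each of two duplicate runs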); conditions: Fluo4 calcium fluorescence, at 1 µM; stronger effect = higher value
[3] = test system: TRPC4 (transient receptor potential cation channel C4 beta), mouse; assay: positive allosteric modulators of mouse TRPC4, confirmation, cell-based, second round, Fluo-4, HEK293 TRPC4beta/mu-opioid, 1 µM (AID 2554;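 active means primary screen hit whose fluorescence ratio, in both repeats, exceeds the weak agonist control mean by 3 SD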); conditions: DAMGO EC20, Fluo-4 calcium flux, at 1 µM; stronger effect = higher value
[4] = test system: TRPC4 beta (transient receptor potential cation channel C4), mouse; assay: positive allosteric modulators of mouse TRPC4, confirmation, cell-based, Fluo-4, HEK293 TRPC4beta/mu-opioid (AID 2555;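 active means primary screen hit whose calcium fluorescence ratio, in both repeats, exceeds the weak agonist control mean by 3 SD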); conditions: DAMGO EC20, Fluo-4 calcium flux, at 10 µM; stronger effect = higher value
[5] = target: Short transient receptor potential channel 4 (Mus musculus) (UniProt Q9QUQ5); assay: inhibitors of mouse TRPC4 channel, confirmation, cell-based, Fluo4, HEK293 TRPC4beta/mu-opioid (AID 2636;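 active means calcium signal cut by more than 3 SD below the full-agonist control yet still positive, in both repeats and the earlier primary screen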); conditions: DAMGO, Fluo4 calcium flux, at 10 µM; stronger effect = higher value
Chain of Short transient receptor potential channel 4 (Mus musculus) (Q9QUQ5 whole entry, looked up): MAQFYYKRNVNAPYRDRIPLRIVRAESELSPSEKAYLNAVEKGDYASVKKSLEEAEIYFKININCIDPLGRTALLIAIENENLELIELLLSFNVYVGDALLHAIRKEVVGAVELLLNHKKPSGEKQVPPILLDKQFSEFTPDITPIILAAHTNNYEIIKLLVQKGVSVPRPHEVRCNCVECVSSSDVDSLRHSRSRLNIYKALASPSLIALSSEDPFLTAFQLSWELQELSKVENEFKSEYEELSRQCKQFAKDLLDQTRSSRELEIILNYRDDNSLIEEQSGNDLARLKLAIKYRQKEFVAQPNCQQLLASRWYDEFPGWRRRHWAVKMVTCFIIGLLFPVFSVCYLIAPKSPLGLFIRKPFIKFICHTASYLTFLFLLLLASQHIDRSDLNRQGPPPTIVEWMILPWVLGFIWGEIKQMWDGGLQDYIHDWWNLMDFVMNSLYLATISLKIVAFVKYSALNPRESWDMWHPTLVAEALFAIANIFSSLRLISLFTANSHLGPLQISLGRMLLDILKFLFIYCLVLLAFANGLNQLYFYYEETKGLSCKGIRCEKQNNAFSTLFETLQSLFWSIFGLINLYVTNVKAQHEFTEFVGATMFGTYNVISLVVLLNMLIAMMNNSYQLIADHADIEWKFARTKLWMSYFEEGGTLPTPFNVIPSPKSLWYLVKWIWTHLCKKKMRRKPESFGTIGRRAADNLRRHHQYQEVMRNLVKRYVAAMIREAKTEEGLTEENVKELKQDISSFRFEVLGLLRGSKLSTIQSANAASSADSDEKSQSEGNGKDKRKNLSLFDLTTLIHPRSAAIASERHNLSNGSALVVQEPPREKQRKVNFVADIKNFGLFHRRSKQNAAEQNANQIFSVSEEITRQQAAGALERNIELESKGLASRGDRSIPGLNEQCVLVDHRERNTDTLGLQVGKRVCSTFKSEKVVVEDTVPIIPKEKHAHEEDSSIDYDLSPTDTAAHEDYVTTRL

[6] = target: Short transient receptor potential channel 4 (Mus musculus) (UniProt Q9QUQ5); assay: inhibitors of mouse TRPC4 channel, confirmation, cell-based, second round, Fluo4, HEK293 TRPC4beta/mu-opioid, 1 µM (AID 2637;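 active means calcium signal ratio cut to more than 3 SD under the fully stimulated control mean yet still positive, in both repeats and the primary screen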); conditions: Fluo4 calcium flux, DAMGO, at 1 µM; stronger effect = higher value
[7] = target: Short transient receptor potential channel 4 (Mus musculus) (UniProt Q9QUQ5); assay: mouse TRPC4 channel activators, dose response, cell-based, HEK293 TRPC4/mu-opioid, Fluo-4 calcium (AID 434937;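 active means primary screen activator hit with a dose response curve and TRPC4 channel activation at any tested dose; inactive means no activation, no dose response, or not a primary hit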)
[8] = target: Short transient receptor potential channel 4 (Mus musculus) (UniProt Q9QUQ5); assay: TRPC4 positive allosteric modulators, dose response, cell-based, HEK293 TRPC4/mu-opioid, Fluo-4 calcium, EC20 DAMGO (AID 434941;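 active means earlier screen potentiator hit that boosts the TRPC4 ion channel at some dose, with a dose response; inactive means no potentiation, no dose response, or not a prior hit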;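 further: calcium entry triggered by an EC20 dose of DAMGO at the co-expressed mu-opioid receptor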)
[9] = target: Short transient receptor potential channel 4 (Mus musculus) (UniProt Q9QUQ5); assay: mouse TRPC4 channel inhibitors, dose response, cell-based, HEK293 TRPC4/mu-opioid, Fluo-4 calcium (AID 434942;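 active means primary screen inhibitor hit that blocks the TRPC4 channel at some tested dose, yielding a dose curve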)
[10] = target: Short transient receptor potential channel 6 (Mus musculus) (UniProt Q61143); assay: inhibition of mouse TRPC6 channel, confirmation, selectivity assay for TRPC4 inhibitor project, cell-based, HEK293, membrane potential dye, duplicate (AID 434948;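 active means active in primary screen and both duplicates, each dropping signal beyond three positive-control SD with fluorescence still positive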); conditions: HEK293 TRPC6, membrane potential dye fluorescence, at 10 µM, stimulated with maximal-effect acetylcholine; stronger effect = higher value
Chain of Short transient receptor potential channel 6 (Mus musculus) (Q61143 whole entry, looked up): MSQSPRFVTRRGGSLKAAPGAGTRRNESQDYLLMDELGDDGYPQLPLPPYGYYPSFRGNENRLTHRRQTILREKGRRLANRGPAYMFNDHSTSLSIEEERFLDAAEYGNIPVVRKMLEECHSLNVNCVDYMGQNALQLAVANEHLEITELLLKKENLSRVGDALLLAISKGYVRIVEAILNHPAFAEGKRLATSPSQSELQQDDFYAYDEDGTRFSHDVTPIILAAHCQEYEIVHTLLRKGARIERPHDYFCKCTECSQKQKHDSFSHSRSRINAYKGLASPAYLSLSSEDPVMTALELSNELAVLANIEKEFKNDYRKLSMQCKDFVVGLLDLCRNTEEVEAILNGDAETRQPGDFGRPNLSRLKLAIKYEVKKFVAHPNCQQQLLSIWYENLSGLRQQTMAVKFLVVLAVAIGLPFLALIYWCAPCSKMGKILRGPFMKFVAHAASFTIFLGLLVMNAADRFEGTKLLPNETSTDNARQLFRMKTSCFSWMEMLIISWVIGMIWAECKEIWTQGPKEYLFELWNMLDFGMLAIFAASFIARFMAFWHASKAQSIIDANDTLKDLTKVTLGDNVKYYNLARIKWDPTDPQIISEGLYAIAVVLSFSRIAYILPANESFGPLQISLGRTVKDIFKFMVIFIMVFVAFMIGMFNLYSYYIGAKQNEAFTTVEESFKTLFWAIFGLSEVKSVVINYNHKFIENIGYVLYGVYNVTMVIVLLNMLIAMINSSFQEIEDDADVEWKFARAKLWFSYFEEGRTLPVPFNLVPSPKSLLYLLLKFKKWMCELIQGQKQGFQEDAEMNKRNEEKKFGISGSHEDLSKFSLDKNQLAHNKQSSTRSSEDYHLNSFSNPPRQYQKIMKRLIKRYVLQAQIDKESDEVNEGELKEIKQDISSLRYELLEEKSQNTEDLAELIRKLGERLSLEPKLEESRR

[11] = target: Short transient receptor potential channel 6 (Mus musculus) (UniProt Q61143); assay: activation of mouse TRPC6 channel, confirmation, selectivity assay for TRPC4 activator project, cell-based, HEK293, membrane potential dye, duplicate (AID 434950); conditions: HEK293 TRPC6, membrane potential fluorescence, at 10 µM; stronger effect = higher value
[12] = target: Short transient receptor potential channel 6 (Mus musculus) (UniProt Q61143); assay: TRPC6 potentiation by TRPC4 potentiator hits, confirmation, selectivity assay for TRPC4 potentiator project, HEK293 cells, membrane potential dye, duplicate (AID 434952;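 active means compound raising the membrane signal above positive-control mean plus 3 SD in both repeats, and a primary screen hit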); conditions: HEK293 TRPC6, membrane potential dye fluorescence, at 10 µM, maximal acetylcholine added after compound; stronger effect = higher value
[13] = target: Short transient receptor potential channel 4 (Mus musculus) (UniProt Q9QUQ5); assay: calcium flux activators in TRPC4/5HT1a cells, counter-screen for TRPC4 activator project, cell-based, second counter screen, HEK293 TRPC4/5HT1a, Fluo-4 (AID 434977;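 active means calcium signal rise above buffer-control mean plus 5 SD in both duplicates, and also a hit in the primary screen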); conditions: Fluo-4 calcium flux, at 10 µM; stronger effect = higher value
[14] = calcium flux inhibitors in TRPC4/5HT1a cells, confirmation, counter-screen for TRPC4 inhibitor project, cell-based, second counter screen, HEK293 TRPC4/5HT1a, Fluo-4 (AID 434978;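 active means primary screen active whose calcium signal fell more than 3 SD beyond the full-serotonin control mean in both duplicate plates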;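 on outcome: serotonin given first at submaximal then at maximal dose after compound preincubation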); conditions: Fluo-4 calcium flux, at 10 µM, serotonin added to trigger calcium flux; stronger effect = higher value
[15] = test system: TRPC4 (mouse), co-expressed with 5HT1a in HEK293; assay: calcium flux potentiators in TRPC4/5HT1a cells, confirmation, counter-screen for TRPC4 potentiator project, cell-based, second counter screen, HEK293 TRPC4/5HT1a, Fluo-4 (AID 434979;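 active means signal rise over 3 SD above mean of control wells given weak agonist, in both repeats and first screen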); conditions: Fluo-4 calcium flux, at 10 µM, serotonin added at its EC20 dose; stronger effect = higher value
[16] = calcium flux activation in mu-opioid HEK293 cells, confirmation, counter-screen for TRPC4 activator project, cell-based, HEK293 mu-opioid receptor line (AID 449723;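 active means hit in primary screen, with calcium signal over 5 SD above buffer well mean in both duplicates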;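 further: counter screen cells carry the mu-opioid receptor alone and lack TRPC4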); conditions: Fluo-4 calcium fluorescence, at 10 µM; stronger effect = higher value
[17] = calcium flux enhancement in mu-opioid HEK293 cells, confirmation, counter-screen for TRPC4 allosteric potentiator project, cell-based, HEK293 mu-opioid receptor line (AID 449724;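 active means calcium signal rise more than 3 SD above the low-dose agonist control mean, in both duplicate plates and the primary screen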); conditions: Fluo-4 calcium flux, at 10 µM, compound added before EC20 DAMGO stimulus; stronger effect = higher value

Cc1ccc(Nc2ccc(S(=O)(=O)N3CCOCC3)cc2[N+](=O)[O-])cc1C
inactive: outcome [1] | outcome [2] | outcome [3] | outcome [4] | outcome [5] | outcome [6] | outcome [7] | outcome [8] | outcome [9] | outcome [10] | outcome [11] | outcome [12] | outcome [13] | outcome [14] | outcome [15] | outcome [16] | outcome [17]

Cc1ccc(Oc2ccccc2NC(=O)CSCC(=O)Nc2cc(C)on2)cc1
active: inhibition [5] 62% | inhibition [14] 35.3%
inactive: outcome [1] | outcome [2] | outcome [3] | outcome [4] | outcome [6] | outcome [7] | outcome [8] | outcome [9] | outcome [10] | outcome [11] | outcome [12] | outcome [13] | outcome [15] | outcome [16] | outcome [17]

CCN(CC)CCN(Cc1cc2ccc(C)cc2[nH]c1=O)C(=S)Nc1ccccc1C(=O)OC
active: inhibition [5] 85%
inactive: outcome [1] | outcome [2] | outcome [3] | outcome [4] | outcome [6] | outcome [7] | outcome [8] | outcome [9] | outcome [10] | outcome [11] | outcome [12] | outcome [13] | outcome [14] | outcome [15] | outcome [16] | outcome [17]

CCN(CC)CCCNC(=S)N1CCN(c2nc3ccccc3n2CC)CC1
inactive: outcome [1] | outcome [2] | outcome [3] | outcome [4] | outcome [5] | outcome [6] | outcome [7] | outcome [8] | outcome [9] | outcome [10] | outcome [11] | outcome [12] | outcome [13] | outcome [14] | outcome [16] | outcome [17]
active: potentiation [15] 17.1%

COc1ccc(CNC(=O)C(C)NCc2ccc(S(N)(=O)=O)cc2)cc1 (stereo not given)
inactive: outcome [1] | outcome [2] | outcome [3] | outcome [4] | outcome [5] | outcome [6] | outcome [7] | outcome [8] | outcome [9] | outcome [10] | outcome [11] | outcome [12] | outcome [13] | outcome [14] | outcome [15] | outcome [16] | outcome [17]

CC(=O)c1ccc(OCC(O)CN2CCN(S(=O)(=O)c3c(C)cc(C)cc3C)CC2)cc1 (stereo not given)
active: potentiation [3] 20% | potentiation [4] 23% | potentiation [15] 27.2%
inactive: outcome [1] | outcome [2] | outcome [5] | outcome [6] | outcome [7] | outcome [8] | outcome [9] | outcome [10] | outcome [11] | outcome [12] | outcome [13] | outcome [14] | outcome [16] | outcome [17]

COc1cc(Cl)c(S(=O)(=O)N2CCN(Cc3ccc4c(c3)OCO4)CC2)cc1Cl
active: potentiation [4] 10% | potentiation [15] 16.8%
inactive: outcome [1] | outcome [2] | outcome [3] | outcome [5] | outcome [6] | outcome [7] | outcome [8] | outcome [9] | outcome [10] | outcome [11] | outcome [12] | outcome [13] | outcome [14] | outcome [16] | outcome [17]

COC(=O)c1ccc(NC(=O)CCN2CCN(Cc3ccccc3)CC2)cc1
active: potentiation [3] 25% | potentiation [15] 12.9%
inactive: outcome [1] | outcome [2] | outcome [4] | outcome [5] | outcome [6] | outcome [7] | outcome [8] | outcome [9] | outcome [10] | outcome [11] | outcome [12] | outcome [13] | outcome [14] | outcome [16] | outcome [17]

COc1cc(C2c3c(-c4ccccc4)n[nH]c3C(=O)N2c2ccccc2)ccc1O (stereo not given)
inactive: outcome [1] | outcome [2] | outcome [3] | outcome [5] | outcome [6] | outcome [7] | outcome [8] | outcome [9] | outcome [10] | outcome [11] | outcome [12] | outcome [13] | outcome [14] | outcome [16] | outcome [17]
active: potentiation [4] 16% | potentiation [15] 17%

Cc1ccc(S(=O)(=O)Nc2ccc(N=Nc3ccc(O)cc3)cc2)cc1
inactive: outcome [1] | outcome [2] | outcome [3] | outcome [4] | outcome [5] | outcome [6] | outcome [7] | outcome [8] | outcome [9] | outcome [10] | outcome [11] | outcome [12] | outcome [13] | outcome [14] | outcome [15] | outcome [16] | outcome [17]

Clc1cccc2c3c([nH]c12)CCNC3
active: potentiation [4] 38% | potentiation [15] 40.3%
inactive: outcome [1] | outcome [2] | outcome [3] | outcome [5] | outcome [6] | outcome [7] | outcome [8] | outcome [9] | outcome [10] | outcome [11] | outcome [12] | outcome [13] | outcome [14] | outcome [16] | outcome [17]

OC(CNCCC(c1ccccc1)c1ccccc1)COc1ccccc1 (stereo not given)
inactive: outcome [1] | outcome [2] | outcome [3] | outcome [4] | outcome [5] | outcome [6] | outcome [7] | outcome [8] | outcome [9] | outcome [10] | outcome [11] | outcome [12] | outcome [13] | outcome [14] | outcome [15] | outcome [16] | outcome [17]

O=C(OCCCCN1C(=O)c2ccccc2C1=O)c1ccc(S(=O)(=O)N2CCCC2)cc1
inactive: outcome [1] | outcome [2] | outcome [3] | outcome [4] | outcome [5] | outcome [6] | outcome [7] | outcome [8] | outcome [9] | outcome [10] | outcome [11] | outcome [12] | outcome [13] | outcome [14] | outcome [15] | outcome [16] | outcome [17]

CCCn1c(SCC(=O)N2c3ccccc3Sc3ccccc32)nc2c1c(=O)n(C)c(=O)n2C
active: potentiation [4] 18% | potentiation [15] 45.1%
inactive: outcome [1] | outcome [2] | outcome [3] | outcome [5] | outcome [6] | outcome [7] | outcome [8] | outcome [9] | outcome [10] | outcome [11] | outcome [12] | outcome [13] | outcome [14] | outcome [16] | outcome [17]

COc1ccccc1-c1cc(-c2ccccc2)nc(=O)[nH]1
active: potentiation [4] 22% | potentiation [15] 51.2%
inactive: outcome [1] | outcome [2] | outcome [3] | outcome [5] | outcome [6] | outcome [7] | outcome [8] | outcome [9] | outcome [10] | outcome [11] | outcome [12] | outcome [13] | outcome [14] | outcome [16] | outcome [17]
